Experimental data taken from PubChem BioAssay (NCI).
The panel holds about 83,000 compounds, 20% with a hit somewhere; the sample as a whole holds those more often.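 The endpoint reported here, percent growth, reads 100 for growth as untreated, 0 for no net growth and -100 for all cells dead.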 Unmarked numbers belong to inactive results. Active and inactive are the calls of the source. How the source made its calls: active means growth percent below 10; inactive means the rest.

Key:
Test in all cases: NCI-60 one-dose screen, 48 h (100 = growth as untreated, 0 = no growth, -100 = all killed)
NCI-H23 lung = conditions: 10 µM
NCI-H226 lung = conditions: 10 µM
NCI-H322M lung = conditions: 10 µM
HOP-62 NSCLC = conditions: 10 µM
NCI-H460 lung = conditions: 10 µM
HOP-92 NSCLC = conditions: 10 µM
NCI-H522 lung = conditions: 10 µM
A549/ATCC NSCLC = conditions: 10 µM
786-0 renal = conditions: 10 µM
DU-145 prostate = conditions: 10 µM
K-562 leukemia = conditions: 10 µM
MALME-3M melanoma = conditions: 10 µM
MDA-MB-231 breast = conditions: 10 µM
RXF 393 renal = conditions: 10 µM
SF-268 CNS = conditions: 10 µM
SF-295 CNS = conditions: 10 µM
SF-539 CNS = conditions: 10 µM
UACC-257 melanoma = conditions: 10 µM
M14 melanoma = conditions: 10 µM unless noted

| SMILES | growth (NCI-H23 lung) | growth (NCI-H226 lung) | growth (NCI-H322M lung) [%] | growth (HOP-62 NSCLC) | growth (NCI-H460 lung) | growth (HOP-92 NSCLC) | growth (NCI-H522 lung) | growth (A549/ATCC NSCLC) | growth (786-0 renal) | growth (DU-145 prostate) | growth (K-562 leukemia) | growth (MALME-3M melanoma) | growth (MDA-MB-231 breast) | growth (RXF 393 renal) | growth (SF-268 CNS) | growth (SF-295 CNS) | growth (SF-539 CNS) | growth (UACC-257 melanoma) | growth (M14 melanoma) |
| --- | --- | --- | --- | --- | --- | --- | --- | --- | --- | --- | --- | --- | --- | --- | --- | --- | --- | --- | --- |
| NCc1c(O)ccc2ccccc12 | 102% | 96.2% | 96.4 | 90.7% | 108% | 73% | 95% | 94.7% | 103% | 109% | 99.1% | 96.6% | 105% | 102% | 97.2% | 75.5% | 92.8% | 95.6% | 90.8% |
| O=C1C(Cl)=C(Cl)C(Cl)(Cl)C(Cl)C1(Cl)Cl (stereo not given) | 106% | 105% | 103 | 98.5% | 118% | 104% | 89.3% | 105% | 102% | 114% | 102% | 99.9% | 96.2% | 116% | 108% | 94.5% | 96.2% | 110% | 103% |
| CC1CCC2(C(=O)O)CCC3(C)C(=CCC4C5(C)CC(O)C(O)C(C)(CO)C5C(O)CC43C)C2C1C (stereo not given) | 94.6% | 115% | 98.7 | 111% | 111% | 79% | 87.9% | 27% | 110% | 110% | 106% | 103% | 107% | 26.2% | 111% | 112% | 99.6% | 93.7% | 53.9% |
| COc1ccc2oc(-c3ccc(Cl)cc3)c(N3CCN(C)CC3)c2c1 | 73.6% | 91% | 113 | 51.9% | -62.6% (active) | -17.1% (active) | -78.2% (active) | 39.6% | 27.2% | 24.3% | -24.7% (active) | 121% | 0.119% (active) | 28% | 37.2% | -54.5% (active) | -6.28% (active) | 22% | -66% (active) |
| Cn1ncc2cc3c(Nc4ccc(Cl)cc4)cccc3nc21 | 85.6% | 94.4% | 104 | 89.3% | 89.8% | 77% | 83.8% | 80% | 89.3% | 90% | 80.2% | 122% | 81.7% | 90.5% | 85.5% | 87.6% | 90.7% | 100% | 104% |
| COc1ccc(C(C#N)=C2C=CC(=NO)C=C2)cc1 | 94.9% | -14.3% (active) | 94.3 | 47.7% | 65.8% | 137% | -24.7% (active) | 88.9% | 34.9% | 72.4% | 46.6% | 103% | 96.3% | 113% | 80.9% | 106% | 79% | 58.1% | 79.1% |
| Cc1cc(N=C2C=CC(=[N+](C)C)C=C2)c(N)cc1N | 78.2% | 97.9% | 93.7 | 101% | 102% | 97.3% | 77.7% | 84.6% | 96% | 104% | 57.3% | 106% | 65.2% | 96.3% | 97.9% | 90.8% | 89.3% | 103% | 107% |
| N#C/C(=C/N1C(=O)/C(=C/c2ccc([N+](=O)[O-])cc2)SC1=S)c1nc2ccccc2s1 | 89.1% | 63.8% | 88.1 | 82.4% | 90.3% | 66.8% | 78.7% | 91.4% | 94.8% | 104% | 77.5% | 111% | 73.6% | 96.8% | 95% | 86.8% | 91.9% | 96.5% | 94.6% |
| Cc1cc(O)c2c(c1O)C(=O)C13C(=C2O)C(=O)C2C(O)C1C1C(O)C3C(=O)C3=C(O)c4c(O)cc(C)c(O)c4C(=O)C321 (stereo not given) | 32.3% | -2.71% (active) | 19.4 | 3.99% (active) | 0.0816% (active) | -18.2% (active) | 5.74% (active) | -11.4% (active) | -33.2% (active) | -6.49% (active) | 9.5% (active) | -2.77% (active) | 13.6% | -13.7% (active) | 10.6% | -30.2% (active) | -47.2% (active) | 8.71% (active) | – |
| O=Nc1ccc(Nc2ccccc2)cc1 | 89% | 92.8% | 98.5 | 111% | 97.8% | 26% | 66.8% | – | 80% | 94.9% | 13.4% | 104% | 62.5% | 86.5% | 86% | 101% | 67.7% | – | 89.7% |
| O=C(CNS(=O)(=O)Cc1ccccc1)NNc1ccccc1 | 92.3% | 72.9% | 75 | 46.3% | 29.4% | 101% | 41% | 55.8% | 76.6% | 67.2% | 9.47% (active) | 91.3% | – | 120% | 60.1% | 26.2% | 61.4% | 84.5% | 31.1% |
| S=C1SCN(CCc2ccccc2)CN1CCc1ccccc1 | 96.5% | 99.4% | 86.5 | 87.6% | 108% | – | 58.6% | 90.8% | 117% | 93% | 55.8% | 87.3% | 99.3% | 91.8% | 106% | 93.4% | 115% | 71.6% | 120% |
| Cc1c(-c2ccccc2)[nH]c2ccccc12 | 103% | 95.3% | 108 | 104% | 104% | 71.8% | 86.1% | 102% | – | 107% | 110% | 106% | 95.1% | 109% | 104% | 106% | 99.3% | 112% | 143% |
| ClCCn1c(CCl)nc2ccc(Cl)cc21 | -17.1% (active) | – | 99.5 | – | 0.311% (active) | -57.2% (active) | -73.2% (active) | -12.5% (active) | -59.9% (active) | -59.3% (active) | -23.7% (active) | -64.3% (active) | -61.7% (active) | -73.9% (active) | -69.2% (active) | 25.3% | -43.9% (active) | 70.3% | -83.3% (active) |
| O=C1c2ccccc2CCC1(Br)Br | 28.9% | 27.1% | 100 | 96.5% | 95% | – | -70.8% (active) | 96% | 14.8% | 21.8% | -13.5% (active) | -45.8% (active) | -1.14% (active) | – | 59.3% | 105% | 16.9% | 63% | 5.66% (active) |
